A short description of assay [1]: qHTS of pediatric cancer cell lines to identify multiple opportunities for drug repurposing: Primary screen for NB-EBc1 cells (AID 1347095). Put shortly:
(§1)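 500-1,000 cells/well; 5 h pre-incubation 37 °C/5% CO2; compound pinned; 48 h; CellTiter-Glo, 15 min RT; luminescence. MIPE 11-pt from 0.78 nM, NPC 8-pt from 0.59 nM final. Bortezomib 2.3 µM final as positive control.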
On the technique in general: Quantitative high-throughput screening tests each substance at several concentrations.

The nature of assay [2]: qHTS of pediatric cancer cell lines to identify multiple opportunities for drug repurposing: Primary screen for U-2 OS cells (AID 1347096). Note: nearly all actives have a fitted effect of over 50% in size. Put shortly: (§2)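 Cells (500-1,000/well) rested 5 h, then received compounds for 48 h; metabolically active cells were measured by CellTiter-Glo luminescence. Final concentrations spanned up to 46 µM (MIPE, 11-point) or 0.59 nM-46 µM (NPC, 8-point) in primary screens, 11-point in follow-ups.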

A short description of assay [3]: qHTS of pediatric cancer cell lines to identify multiple opportunities for drug repurposing: Primary screen for SK-N-SH cells (AID 1347098).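 Note: DMSO served as neutral control and bortezomib at 2.3 µM as positive control; nearly all actives have a fitted effect of over 65% in size.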 Put shortly:
as §2

Assay [4] is described as follows: qHTS of pediatric cancer cell lines to identify multiple opportunities for drug repurposing: Primary screen for NB1643 cells (AID 1347099). Note: nearly all actives have a fitted effect of over 50% in size. Note: potency is the fitted concentration of half-maximal effect. The gist of the method:
as §1

Assay [5] in a line: qHTS of pediatric cancer cell lines to identify multiple opportunities for drug repurposing: Primary screen for LAN-5 cells (AID 1347100). The gist of the method: as §2
A short description of assay [6]: qHTS of pediatric cancer cell lines to identify multiple opportunities for drug repurposing: Primary screen for BT-12 cells (AID 1347101). Note: nearly all actives have a fitted effect of over 25% in size. Put shortly:
as §2

A short description of assay [7]: qHTS of pediatric cancer cell lines to identify multiple opportunities for drug repurposing: Primary screen for Rh18 cells (AID 1347102). Note: nearly all actives have a fitted effect of over 65% in size. The gist of the method: as §2
Assay [8] is described as follows: qHTS of pediatric cancer cell lines to identify multiple opportunities for drug repurposing: Primary screen for OHS-50 cells (AID 1347103). Note: nearly all actives have a fitted effect of over 40% in size. The gist of the method:
as §2

The nature of assay [9]: qHTS of pediatric cancer cell lines to identify multiple opportunities for drug repurposing: Primary screen for RD cells (AID 1347104). Note: nearly all actives have a fitted effect of over 55% in size. The gist of the method: as §1
Assay [10] can be described thus: qHTS of pediatric cancer cell lines to identify multiple opportunities for drug repurposing: Primary screen for Saos-2 cells (AID 1347097). Note: nearly all actives have a fitted effect of over 40% in size. The gist of the method:
as §1

Each structure is given as a SMILES string. Inconclusive results are not listed. A number with no mark means an inactive call. Active and inactive are the calls of the source. Calls come from the whole dose curve; as a rule, active = well fitted curve in the direction sought with a large enough effect; inconclusive = small, poorly fitted or top-dose-only effect, or another doubt; inactive = no such curve, though single readings can be large; an effect the other way counts as inactive or inconclusive.

In the case of `Cc1c(C(=O)NCCO)[n+](=O)c2ccccc2n1[O-]`, the molecule was called inactive in [1], in assay [2], in assay [3], in [5], in assay [6] and in assay [7]. Also, the molecule was classed as inactive in assay [8] and in [9]. Also, in assay [4], the Potency result is “inactive”.
For the molecule `Cc1cc(NC(=O)C2=C(O)c3ccccc3S(=O)(=O)N2C)no1`, the molecule was classed as inactive in assay [1], in [2], in assay [3], in assay [6], in assay [7] and in assay [8]. Also, the molecule was called inactive in assay [9].
`CN(C/C=C/C#CC(C)(C)C)Cc1cccc2ccccc12`: the molecule was called inactive in assay [2], in assay [3], in assay [5], in assay [7] and in assay [9]. Moreover, in assay [4], the Potency entry is “inactive”.
For `O=C1c2ccccc2S(=O)(=O)N1CCCCN1CCN(c2ncccn2)CC1`, the molecule was called inactive in [1], in assay [2], in assay [3], in assay [6], in [7] and in [8]. Besides, the call in [9] was inactive.
Take `CC(C)C[C@@H](N)C(=O)O`: the molecule was classed as inactive in [1], in assay [2], in assay [3], in assay [5], in assay [6] and in [7]. In addition, the molecule was classed as inactive in [8] and in assay [9]. Moreover, the Potency in assay [4] was 1 nM (active).
Regarding `NCc1ccc(S(N)(=O)=O)cc1`, the call in assay [1], in assay [2], in assay [3], in assay [5], in assay [6] and in [7] was inactive. In addition, the call in assay [8] and in [9] was inactive.
In the case of `CCCCOC(=O)c1ccc(N)cc1`, the molecule was classed as inactive in assay [2], in assay [10], in assay [3], in assay [5], in [6] and in assay [7].
In the case of `CN[C@@H]1[C@@H](O)[C@@H](O[C@@H]2[C@H](O)[C@H](O[C@H]3OC(CN)=CC[C@H]3N)[C@@H](N)C[C@H]2N)OCC1(C)O` (some centres undefined), the molecule was called inactive in assay [1], in [2], in assay [3], in assay [5], in assay [6] and in [7]. The result in assay [8] and in assay [9] was inactive.
Take `COc1ccccc1Oc1c(NS(=O)(=O)c2ccc(C(C)(C)C)cc2)nc(-c2ncccn2)nc1OCCO`: the call in assay [2], in assay [10], in assay [3], in assay [5], in assay [6] and in [7] was inactive. In addition, the molecule was classed as inactive in assay [8] and in assay [9]. Moreover, the Potency result in assay [4] is “inactive”.
As for `CCC(C)(CN(C)C)OC(=O)c1ccccc1` (centres undefined), the molecule was classed as inactive in [1], in assay [2], in [3], in [6], in assay [7] and in assay [8].
On to `Cn1cc(C(=O)[C@@H]2CCc3nc[nH]c3C2)c2ccccc21`, for which the outcome in assay [1], in assay [2], in assay [5], in assay [6], in [7] and in assay [9] was inactive. Further, in assay [4], the Potency entry was “inactive”.
With `O=C(NCC(O)CO)c1c(I)c(C(=O)NCC(O)CO)c(I)c(N(CCO)C(=O)CO)c1I` (centres undefined), the molecule was classed as inactive in [1], in assay [2], in assay [3], in [5], in assay [7] and in assay [8]. In addition, the molecule was classed as inactive in assay [9]. Also, the Potency entry in assay [4] was “inactive”.
`O=C(O)/C=C/c1ccc(Cn2ccnc2)cc1`: the call in assay [1], in assay [2], in assay [3], in assay [7] and in [8] was inactive. The Potency result in assay [4] was “inactive”.
With `O=C(O)c1ccccc1C(=O)Nc1ccc(S(=O)(=O)Nc2nccs2)cc1`, the outcome in assay [1], in assay [2], in assay [3], in [5], in [6] and in assay [7] was inactive. Besides, the call in assay [8] and in [9] was inactive.
As for `CC(=O)Nc1cccc(O)c1`, the call in [1], in assay [2], in assay [3], in assay [6], in assay [7] and in [8] was inactive. Besides, the molecule was called inactive in [9]. The Potency result in assay [4] is “inactive”.
Consider `Cc1cc(C)c(NC(=O)CN(CC(=O)O)CC(=O)O)c(C)c1Br`, for which the outcome in assay [1], in assay [2], in assay [3], in assay [5], in assay [7] and in assay [8] was inactive. For the same molecule, in [9], the molecule was called inactive. Also, the Potency result in [4] was “inactive”.
For the molecule `Cc1c(NC(C)C)c(=O)n(-c2ccccc2)n1C`, the call in [1], in assay [2], in assay [3], in assay [5], in assay [7] and in [8] was inactive. Further, the molecule was called inactive in assay [9]. In assay [4], the Potency entry is “inactive”.
For `CC(C(=O)O)c1ccc2c(c1)Cc1cccnc1O2` (centres undefined), the result in assay [1], in [2], in assay [3], in assay [5], in assay [7] and in assay [8] was inactive. In addition, the call in [9] was inactive. Further, the Potency result in assay [4] is “inactive”.
As to `O=C(O)C(S)C(S)C(=O)O` (centres undefined), the outcome in [1], in assay [2], in assay [3], in assay [5], in assay [6] and in [7] was inactive. Moreover, the molecule was called inactive in assay [8] and in assay [9]. Moreover, in assay [4], the Potency result was “inactive”.
Turning to `CCCCCCCC(=O)OCC(COC(=O)CCCCCCC)OC(=O)CCCCCCC`, the outcome in assay [1], in [2], in [3], in assay [5], in [6] and in [7] was inactive. The molecule was classed as inactive in assay [8] and in assay [9].
In the case of `CO[C@@]1(NC(=O)C(C(=O)O)c2ccc(O)cc2)C(=O)N2C(C(=O)O)=C(CSc3nnnn3C)CO[C@@H]21` (some centres undefined), the result in assay [1], in assay [2], in assay [3], in assay [6], in assay [7] and in assay [8] was inactive. Also, in assay [9], the result was inactive. Also, in [4], the Potency entry is “inactive”.
With `CN1C[C@@H]2C[C@H]1CN2c1cc2c(cc1F)c(=O)c(C(=O)O)cn2C1CC1`, the molecule was classed as inactive in [1], in assay [2], in assay [3], in assay [7], in assay [8] and in [9]. The Potency result in assay [4] was “inactive”.
For the molecule `NC(=O)N[C@@H](CCC(=O)O)C(=O)O`, the molecule was classed as inactive in [1], in assay [2], in assay [3], in assay [5], in assay [6] and in assay [7]. The molecule was called inactive in assay [8] and in [9]. For the same molecule, the Potency entry in assay [4] was “inactive”.
On to `CC(=O)NCc1c(I)c(NC(C)=O)c(I)c(C(=O)O)c1I`, for which the molecule was classed as inactive in assay [1], in [2], in [3], in assay [5], in assay [7] and in assay [8]. The Potency result in [4] is “inactive”.
In the case of `CCCCCCCCCCCCCCCCC(C(=O)O)C(O)(CC(=O)O)C(=O)O` (centres undefined), the molecule was classed as inactive in assay [2], in assay [10], in [3], in assay [6], in assay [7] and in [8]. Further, the call in [9] was inactive.
Take `O=c1[nH]cnc2nc[nH]c12`: the molecule was called inactive in [2], in [3], in assay [5], in [7], in assay [8] and in assay [9]. In [4], the Potency entry was “inactive”.
Take `FC(F)(F)C(Cl)Br` (centres undefined): the call in assay [1], in [2], in [3], in [5], in assay [6] and in assay [7] was inactive. Moreover, the molecule was classed as inactive in assay [8] and in assay [9]. The Potency result in assay [4] was “inactive”.
As for `OCc1ccc(Cl)cc1Cl`, the molecule was called inactive in [1], in [2], in assay [6], in [7], in [8] and in [9]. For the same molecule, the Potency result in assay [4] is “inactive”.

The values above are taken from PubChem BioAssay (NCATS).
